# Source: PubChem
# Pf growth 48h: P. falciparum growth inhibition at 48 hours (one generation); P. falciparum luciferase growth in erythrocytes, 48 h; Potency, µM (top dose mostly 28.7 µM), most hits filed as inhibitors; actives 5.9% (n = 310,000); AID 504832
#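 A one-generation exposure of luciferase-tagged malaria parasites in RPMI 1640/Albumax erythrocyte culture, 37 C and 5% CO2. Inhibition is inferred from decreased luminescence after adding detection reagent.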
# Pf growth 96h: inhibits malaria parasite growth, 96 h | P. falciparum luciferase reporter growth, 96 h | Potency, µM (titrated, usually from 28.7 µM), hits mostly inhibitors | actives 6.9% (n = 320,000)
#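 Luminescence readout: decreased luciferase signal marks inhibited growth of reporter-expressing P. falciparum in infected red cells (2% hematocrit, 0.05% parasitemia final), exposed to compound two generations (96 h, 37 C, 5% CO2).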
# VACV Venus inh: inhibitors of vaccinia virus (Venus reporter). Vaccinia virus Venus reporter expression, fluorescence. Potency, µM (series often up to 36.5 µM), most hits filed as inhibitors. actives 0.46% (n = 330,000). AID 720580; calls by dose curve; tested in A549 cells; note: nearly all actives have a fitted effect of over 30% in size
# HCV inhibitor: blocks hepatitis C virus. Huh7.5.1 HCVcc-Cre infection, luciferase reporter, 44 h. Potency, µM (top dose mostly 41.8 µM), actives largely listed as inhibitors. actives 3.4% (n = 340,000). AID 651820
#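 Reporter virus HCVcc-Cre (~0.5 moi) infects cells exposed to compound; seeding density 1,000 cells/well with 4 h settling beforehand. Luminescence, 15 sec read, taken 44 h post-infection following a 15 min RT substrate incubation.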
# VACV mCherry inh: vaccinia inhibition (mCherry reporter); Vaccinia virus mCherry reporter infection, fluorescence; Potency, µM (series often up to 36.5 µM), actives largely listed as inhibitors; actives 0.63% (n = 310,000); calls by dose curve; tested in A549 cells; note: nearly all actives have a fitted effect of over 35% in size
# NS1 inh: inhibitors of influenza NS1 protein function; Potency, µM (titrated, usually from 46.1 µM); actives 0.4% (n = 270,000); AID 2326; calls by dose curve; note: actives are rising curves; nearly all actives have a fitted effect of over 50% in size
#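 S. cerevisiae expressing influenza A NS1, grown in glucose, washed, then diluted 1:100 into pH 6.0 -URA galactose medium with 23 nl compound. Growth recovery read as OD600; NS1-free strain serves as control.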
# Numbers stand for hits; 0 = inactive; ? = inconclusive; - = not tested or not shown; [ ] = dose if it differs, or a comment. Compounds with a hit are over-represented: about 11% of the library has one in this group of screens. Unless noted, calls come from the whole dose curve; as a rule, active = well fitted inhibition curve with a large enough effect; inconclusive = small, poorly fitted or top-dose-only effect, or another doubt; inactive = no such curve, though single readings can be large or run the other way.
SMILES,Pf growth 48h,Pf growth 96h,VACV Venus inh,HCV inhibitor,VACV mCherry inh,NS1 inh
CCN(CC)c1nc(N)c([N+](=O)[O-])c(NCCO)n1,0,0,0,0,0,0
CC(=O)NC(CC(=O)Nc1nc(C)cs1)c1ccccc1 (stereo not given),0,0,0,0,0,-
Cc1cc(O)cc(O)c1C(=O)Cc1ccccc1,0,0,0,0,0,0
O=C(NCc1ccccc1)C1c2ccccc2OCC(=O)N1Cc1ccccc1 (stereo not given),-,-,0,-,0,-
CC(=O)OCc1c(-c2ccccc2)c2cc([N+](=O)[O-])ccc2n1C,0,0,0,13µM,0,0
COc1ccc(CNC(=O)c2c(O)c3cc(OC)c(OC)cc3[nH]c2=O)cc1OC,0,?,0,0,0,0
CC(C)(C)c1cc(O)ccc1O,6µM,11µM,-,-,-,0
CC(C)(C)OC(=O)N1CCC(C(=O)N2CCC[C@H]2C(=O)O)CC1,0,0,-,0,-,0
O=C(Nc1ccccc1)c1ccc(-c2ccc([N+](=O)[O-])cc2)o1,?,0,0,0,0,0
CCOC(=O)Cc1csc(NC(=O)NC2(C(F)(F)F)Oc3cc(Cl)c(Cl)cc3O2)n1,-,?,0,?,-,0
c1ccc2c(c1)nc(Nc1ccc(N3CCCCC3)cc1)c1nncn12,0,0,-,?,-,0
CC(=O)c1c(O)cc(O)cc1CC(=O)O,0,?,0,0.891µM,0,0
CCOc1c(Cl)cc(CNC(C)C(O)c2ccccc2)cc1OC (stereo not given),1.47µM,0,-,0,-,0
COc1ccc(N=c2nc(-c3ccccc3)n(-c3ccc(C)cc3)s2)cc1,-,-,?,-,11µM,-
CNC(C(=O)c1ccccc1)C(OC(C)=O)c1cccc([N+](=O)[O-])c1 (stereo not given),?,2.9µM,0,0,0,0
Cc1cc(NC(=O)CSc2nnnn2C2CCCC2)no1,0,7.4µM,0,0,0,0
Fc1ccc(COc2ccccc2CNCc2ccncc2)cc1,?,?,0,?,0,0
OC1(c2ccccc2)CCN(Cc2ccccc2)C2CCCCC21 (stereo not given),10.4µM,0,?,0,0,0
O=c1cc(CSc2ccccn2)c2ccccc2[nH]1,0,9.28µM,0,0,0,0
Cc1cc(-c2ccc(C)c(S(=O)(=O)NCC3CCN(Cc4ccc(F)cc4)CC3)c2)on1,?,?,?,8.9µM,?,0
CCOC(=O)c1c(C)nc(C(Cl)(Cl)Cl)nc1N,13µM,0,0,0,0,0
CCSCCc1nnc(NC(=O)Nc2cccc(C(F)(F)F)c2)s1,5.22µM,?,-,3.55µM,-,0
Cn1cc(Br)c(C(=O)NNC(=O)Cc2ccc(Cl)cc2)n1,0,0,0,0,0,0
COc1ccc(S(=O)(=O)N2CCc3ccccc32)cc1C(=O)NCc1ccco1,13µM,?,0,0,0,-
COc1ccc(OC)c(C2=NOC(C(=O)Nc3cccnc3)C2)c1 (stereo not given),0,12µM,0,0,0,0
SMILES,Pf growth 48h,Pf growth 96h,VACV Venus inh,HCV inhibitor,VACV mCherry inh,NS1 inh
NCc1csc(Nc2ccc(C(=O)c3ccccc3)cc2)n1,-,-,0,-,?,-
O=C(CCC1N=C2c3ccccc3N=C(SCc3ccc(F)cc3)N2C1=O)NCc1ccco1 (stereo not given),?,?,-,0,-,0
CC1=C(C(=O)Nc2ccccc2)C2(CCCCC2)C(C#N)=C(S)N1,-,10µM,0,0,-,0
O=C(C1CCN(S(=O)(=O)c2ccccc2)CC1)N(CCc1ccccc1)Cc1ccco1,13µM,0,0,?,0,0
O=CN1CCN(C(C(=O)NC2CCCCC2)c2ccc(Cl)cc2)CC1 (stereo not given),-,-,0,0,0,-
Cc1cccc(N2CC(C(=O)Nc3nnc(SCCC4OCCO4)s3)CC2=O)c1 (stereo not given),?,?,0,0,0,0
CC(=O)c1c(C)[nH]c(C(=O)OCC(=O)N2CCN(S(=O)(=O)c3ccc(C)cc3)CC2)c1C,?,13.1µM,-,?,-,-
COc1cccc(C(=O)Oc2cc(N)n(S(=O)(=O)c3ccc(C)cc3)n2)c1OC,0,0,?,0,-,0
O=C(O)c1ccccc1NS(=O)(=O)c1ccc(NN=Cc2ccc(F)cc2)c([N+](=O)[O-])c1,-,-,0,0,0,-
Cc1ccc([N+](=O)[O-])cc1NC(=O)CN1CCCCC1,0,?,0,0,0,0
Cc1ccc(SCCCCN2CCNCC2)cc1,0,0,-,11µM,-,0
COc1ccccc1NC(=O)CSCC(N)=O,0,-,0,0,0,?
CCCCCn1c(=O)c(C(=O)NCc2ccncc2)c(O)c2ccccc21,1.65µM,0,?,?,?,0
Cc1cc(SCc2cc(=O)[nH]c3ccccc23)nc2ccccc12,1.47µM,?,0,0,-,0
CCCOc1ccc(-c2c(C(=O)N/N=C/c3ccncc3)nnn2-c2nonc2N)cc1,0,0,0,0,0,0
Cc1ccc(-n2nc3c(=O)n(CCCC(=O)NCc4ccc(C)o4)nc(C)c3c2C)cc1,10µM,?,-,0,-,0
O=C1CCCC(O)=C1C1C2=C(CCCC2=O)OC2=C1C(=O)CCC2,0,0,0,0,0,0
Cc1ccnc(NS(=O)(=O)c2ccc(NC(=O)CN3C(=O)CCC3=O)cc2)n1,0,0,-,0,-,-
CC(SCc1ccccc1)C(=O)N/N=C/c1ccc(OCC(=O)NCc2ccco2)cc1 (stereo not given),0,1.7µM,?,11µM,0,0
CCN(CC)S(=O)(=O)c1ccc2oc(C(=O)NCCN3CCOCC3)c(C)c2c1,0,0,0,0,0,0
Cc1ccc(S(=O)(=O)c2cc3ccccc3oc2=O)cc1,0,0,0,0,0,-
C(C#CCCCCCCCCC[n+]1ccccc1)#CCCCCCCCCC[n+]1ccccc1,0.29µM,0.093µM,10µM,?,10µM,0
Clc1ccc(-c2ccc(CN3CCCCC3)o2)cc1,0,?,-,0,-,0
Cc1ccc(N2C(=O)c3ccccc3C2Nc2ccccc2)nc1 (stereo not given),-,10µM,0,0,0,0
Cc1nn(Cc2ccccc2)c(C)c1NC(=O)CSc1nc(-c2ccccc2)nc2c1cnn2-c1ccccc1,0,?,0,0,0,0
SMILES,Pf growth 48h,Pf growth 96h,VACV Venus inh,HCV inhibitor,VACV mCherry inh,NS1 inh
CN(C)c1cc[n+](CC(=O)N2CCCc3ccccc32)cc1,5.2µM,?,0,0,0,-
Cc1cccc(NP2(=O)NCCCN2)c1,-,-,0,0,0,-
CC1(C)CC(C)(c2ccc(O)cc2O)N(c2cccc(Cl)c2)C(=S)N1 (stereo not given),4.1µM,?,0,?,-,0
CCOC(=O)C1=C(C)NC(C)=C(C(=O)OCC)C1/C=C/c1ccccc1OC,9.3µM,?,0,?,?,0
O=C(NCc1ccccc1)C12CN(Cc3ccccc3)CC1C(c1ccc([N+](=O)[O-])cc1)=NO2 (stereo not given),12µM,?,0,0,0,0
CC12CCC(=O)C=C1CC(O)C1C2CCC2(C)C1CCC2(C)O (stereo not given),-,-,0,0,0,-
COC(=O)c1ccc(Cn2nc(-c3ccc(C)c(C)c3)ccc2=O)cc1,0,?,0,0,0,0
